# ClpP mod: qHTS Assay for Activators of ClpP. ATP-dependent Clp protease proteolytic subunit (Bacillus subtilis (strain 168)), P80244. purified B. subtilis ClpP, FRET peptide cleavage, 20 min. Potency, µM (doses to about 57.5 µM), for inactives: at the top dose activity change, negative = active. 1.9% of 340,000 active. AID 651965, 2013; active means well fitted falling curve with a large enough effect; inconclusive means small, poorly fitted or top-dose-only effect; inactive means no such curve, though single readings can be large or run the other way; further: the source files actives as falling curves though it sought activators and does not explain the sign; nearly all actives have a fitted effect of over 65% in size
# Target sequence (P80244 whole entry, looked up): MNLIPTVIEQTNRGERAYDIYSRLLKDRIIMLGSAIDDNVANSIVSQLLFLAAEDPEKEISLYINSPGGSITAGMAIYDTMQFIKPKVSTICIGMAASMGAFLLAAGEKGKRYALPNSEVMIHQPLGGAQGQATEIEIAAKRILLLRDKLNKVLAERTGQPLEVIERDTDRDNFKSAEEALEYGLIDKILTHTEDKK
#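 Purified B. subtilis ClpP, 10 microg/mL final in Tris/HCl pH8 with KCl, BSA, glycerol and Tween-20, cleaved an Abz/nitrotyrosine-quenched decapeptide. Fluorescence (ex 320, em 430) was read at 0 and 20 min at room temperature. Delta was normalized to 5.8 microM ADEP and DMSO/no-enzyme controls.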
# TDP1 inh: qHTS Assay for Inhibitors of Tyrosyl-DNA Phosphodiesterase (TDP1); Tyrosyl-DNA phosphodiesterase 1 (Homo sapiens), Q9NUW8; recombinant TDP1, AlphaScreen DNA substrate cleavage; Potency, µM (highest dose often 130 µM), for inactives: at the highest dose activity change, negative = inhibition, most hits filed as inhibitors; 0.28% of 350,000 active; further: on the % scale 0 is the no-effect control and ±100 the full control effect; nearly all actives have a fitted effect of over 40% in size
#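 Recombinant human Tdp1 (E. coli-expressed, 1 nM final) preincubated with compounds 15 min at room temperature, then 5'-biotin/3'-phosphotyrosine-FITC DNA substrate (15 nM final) added for 5 min. AlphaScreen beads (10 ug/ml final) added 10 min; cleavage lowers signal.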
# TDP1 cell CPT: qHTS for Inhibitors of human tyrosyl-DNA phosphodiesterase 1 (TDP1): qHTS in cells in presence of CPT. chicken DT40 Tdp1-/-;hTDP1 cells + 20 nM CPT, ATP luminescence, 48 h. Potency, µM (top dose mostly 46.2 µM), inactives show at the top dose activity change, negative = growth inhibition, usual class: inhibitors. 12% of 420,000 active. AID 686979, 2013; further: on the % scale 0 is the no-effect control and ±100 the full control effect; nearly all actives have a fitted effect of over 55% in size
#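 Chicken DT40 Tdp1-/- cells stably complemented with human TDP1 were seeded at 400 cells/well in medium containing 20 nM camptothecin, exposed to pin-transferred compounds, and grown at 37 °C for at least 48 hr. Viability was read as ATP luminescence.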
# TDP1 cell noCPT: qHTS for Inhibitors of human tyrosyl-DNA phosphodiesterase 1 (TDP1): qHTS in cells in absence of CPT | Potency, µM (titrated, usually from 46.2 µM), without a hit: at the highest dose activity change, negative = growth inhibition, actives largely listed as inhibitors | 15% of 420,000 active | DT40 Tdp1-/- hTDP1 cells, no CPT, ATP luminescence, 48 h | AID 686978, 2013; further: on the % scale 0 is the no-effect control and ±100 the full control effect; nearly all actives have a fitted effect of over 55% in size
#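 Cells were dispensed at 400 per well, compounds added by pin tool, plates incubated ≥48 hr at 37 °C, then CellTiter-Glo added for 30 min at room temperature before luminescence reading. Line: DT40 Tdp1-/- complemented with hTDP1; camptothecin omitted.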
# Active calls of the source: *; ? = inconclusive; nt = no result shown; [ ] = remark or other dose. In the library only some 17% were active in any assay of this set; here they are far more common. Unless noted, the call rests on the fitted dose curve; in most records, active means well fitted curve in the direction sought with a large enough effect; inconclusive means small, poorly fitted or top-dose-only effect, or another doubt; inactive means no such curve, though single readings can be large; an effect the other way counts as inactive or inconclusive. Potency means the concentration at half of the fitted maximal effect.
SMILES,ClpP mod,TDP1 inh,TDP1 cell CPT,TDP1 cell noCPT
COc1ccc(/C=C/C(=O)NCC2COc3ccccc3O2)cc1OC (centres undefined),nt,-4%,0%,1%
Cc1ccc(-n2nc(C)c3c(C)c(CCC(=O)Nc4ccc(CN5CCCC5)cc4)c(C)nc32)cc1,nt,nt,?,12µM*
C#CCn1c(S(=O)(=O)Cc2ccccc2Cl)nc(-c2ccccc2)c1-c1ccccc1,-7%,3%,18µM*,?
O=C(CN1CCN(Cc2ccccc2)CC1)c1ccc(Br)cc1,0%,6%,?,-10%
CCOC(=O)C1CCN(C(=O)COC(=O)c2ccc3[nH]c4c(c3c2)CCCC4)CC1,-5%,nt,13µM*,12µM*
O=C(Nc1nc2ccc(Cl)cc2s1)c1ccc(S(=O)(=O)N2CCCC2)cc1,2%,3%,-3%,-22%
FC(F)(F)Oc1ccccc1C(c1nnnn1-c1ccc2c(c1)OCCO2)N1CCN(C/C=C/c2ccccc2)CC1 (centres undefined),-3%,nt,?,15µM*
CC(C)(C)OC(=O)N1CCCC(C(=O)Nc2ccc(C(=O)N3CCOCC3)cc2)C1 (centres undefined),1%,1%,1%,-2%
Cc1ccc(S(=O)(=O)c2nc(-c3cccc(C)c3)oc2N2CCN(c3ccccc3)CC2)cc1,-12%,10%,?,1.5µM*
N/C(=N\c1nc2ccccc2o1)NC(=O)c1ccccc1Br,nt,9%,?,16µM*
CCc1nc2c(OCc3ccccc3C)cccn2c1N(C)C(=O)C1CC1,-2%,nt,?,23µM*
COc1ccccc1NC(=O)C(C)OC(=O)C1CCC(C(C)(C)C)CC1 (centres undefined),-5%,nt,?,?
CCC1CCCCN1C(=O)Cn1c(=O)n(CCCC(=O)NCc2ccco2)c(=O)c2sccc21 (centres undefined),0%,3%,4%,-15%
OC(CNCc1ccccc1)(c1ccc(F)cc1)c1ccc(F)cc1,1%,0%,?,18µM*
Cc1sc(NC(=O)CN(Cc2ccccc2)C(=O)C2CC2)c(C(N)=O)c1C,-1%,0%,8.2µM*,4.6µM*
O=C(Nc1nccs1)c1cccc(N2C(=O)c3cccc4c([N+](=O)[O-])ccc(c34)C2=O)c1,0%,4%,5.2µM*,3.7µM*
CCCCCC(=O)Nc1nc(C)c(-c2csc(Nc3cc(Cl)ccc3OC)n2)s1,-8%,8%,?,18µM*
Cc1nc(=O)c(-c2ccccc2)c(C)n1-c1ccccc1,2%,3%,4%,21%
COc1cc(NC(=O)CCS(=O)(=O)c2ccc(Br)cc2)cc(OC)c1,1%,-1%,-25%,?
O=C(NCCN1CCOCC1)c1ccc(/C=C2\Sc3ccccc3N(Cc3ccccc3F)C2=O)cc1,-6%,8%,?,?
Nc1nn(-c2ccccc2)c2ccc([N+](=O)[O-])cc12,-1%,nt,-26%,?
CS(=O)(=O)c1ccc(NC(=O)C2CC(=O)N(c3ccc4c(c3)OCCO4)C2)cc1 (centres undefined),-3%,nt,-1%,-15%
CCOc1ccccc1C(=O)NC(C(=O)OCC(=O)NNC(=O)c1cccs1)C(C)C (centres undefined),-1%,nt,-8%,-27%
CCN(c1ccc(Cl)cc1)S(=O)(=O)c1nnc(NC(=O)c2ccccc2C)s1,-5%,4%,16µM*,15µM*
COc1ccc(N2C3=C(C(=O)CC(C)(C)C3)C(c3ccccc3OC)C3=C2CC(C)(C)CC3=O)cc1,nt,4%,?,16µM*
CCCN(CC(=O)Nc1ccccc1C)C(=O)CCl,-2%,6%,2.6µM*,2.1µM*
O=c1cc(-c2ccc(F)cc2)oc2ccccc12,1%,nt,-23%,-29%
COc1ccc2oc(C(=O)OCC(=O)Nc3ccc(C)c(S(=O)(=O)N4CCOCC4)c3)c(C)c2c1,4%,nt,1%,-3%
O=C(O)CCC[C@H](O)\C=C/C=C/C=C/[C@H](O)C/C=C\CCCCCO,nt,-2%,nt,nt

# Source: PubChem
